Among the data in PubChem BioAssay (EPA / NIEHS) are outcome and AC50 values, retold here.

Molecules are shown by their SMILES. Inconclusive results are not listed. Activity calls are given as the source filed them. The calls were made as follows, unless noted: active = hit-call score of the fitted dose curve at least 0.9, where 1 is the maximum; inactive = score below 0.9.

For test [1], the target named is Retinoic acid receptor RXR-alpha (Homo sapiens) (UniProt P19793). Kind of test: ATG_RXRa_TRANS: Attagene TRANS-FACTORIAL HepG2 Assay for human Retinoid X Receptor alpha (RXRa) (AID 2283012; active = hit-call score of the fitted dose curve at least 0.9, where 1 is the maximum). The gist of the method:
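Measures exogenous chimeric NR-GAL4 activity in transfected HepG2 liver cells after 24 h of dosing. Induced reporter mRNA was detected by RT-PCR with capillary electrophoresis, and gain of signal was analysed against DMSO.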

For test [2], the target named is human Thyroid Receptor alpha (THRa1), THRA (gene 7067) (UniProt P10827). Kind of test: ATG_THRa1_TRANS: Attagene TRANS-FACTORIAL HepG2 Assay for human Thyroid Receptor alpha (THRa1) (AID 2283014; active = hit-call score of the fitted dose curve at least 0.9, where 1 is the maximum). The gist of the method: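 Reporter transcript induction, read by capillary electrophoresis of 6-FAM-labelled RT-PCR products, reflects activity of a transfected THRa1-Gal4 fusion in HepG2 liver cells. Cells were dosed for 24 h; activity was fitted in the positive direction against DMSO.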
Sequence of human Thyroid Receptor alpha (THRa1), THRA (gene 7067) (P10827 whole entry, looked up, the tested form may be a part): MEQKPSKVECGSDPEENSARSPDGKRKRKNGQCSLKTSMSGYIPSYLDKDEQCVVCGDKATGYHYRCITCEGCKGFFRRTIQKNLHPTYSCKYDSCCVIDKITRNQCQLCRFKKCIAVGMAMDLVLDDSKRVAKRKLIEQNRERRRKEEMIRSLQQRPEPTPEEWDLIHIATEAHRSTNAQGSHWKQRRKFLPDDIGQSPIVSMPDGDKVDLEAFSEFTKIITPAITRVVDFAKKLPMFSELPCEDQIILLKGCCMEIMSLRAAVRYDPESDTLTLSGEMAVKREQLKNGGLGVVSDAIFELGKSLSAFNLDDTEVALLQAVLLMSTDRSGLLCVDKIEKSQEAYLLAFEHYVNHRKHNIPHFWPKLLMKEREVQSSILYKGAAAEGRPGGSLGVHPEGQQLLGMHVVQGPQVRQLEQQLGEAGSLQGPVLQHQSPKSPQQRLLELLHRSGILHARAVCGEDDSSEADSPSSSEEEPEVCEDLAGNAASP

Read-out in test [3]: E-selectin (Homo sapiens) (UniProt P16581)
Kind of test: BSK_3C_Eselectin: BioMAP Diversity Plus: 3C Assay for Eselectin Biomarker Activity (AID 2283015).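 As to outcome: cell surface E-selectin protein quantified by ELISA 24 h after dosing.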 The conditions noted are these: primary human endothelial cells (HUVEC); actives raise or lower the signal. The gist of the method: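 ELISA read-out of E-selectin on endothelial monolayers after 24 h chemical treatment. Human umbilical vein primary cells served as the system, with DMSO defining baseline activity for bidirectional fitting.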

Read-out in test [4]: Interleukin-1 alpha (IL1a), IL1A (gene 3552)
Kind of test: BSK_BE3C_IL1a: BioMAP Diversity Plus: BE3C Assay for Interleukin-1 alpha (IL1a) Biomarker Activity (AID 2283016). The note with it: primary human bronchial epithelial cells; actives raise or lower the signal. The gist of the method: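 Signal from IL-1a ELISA, taken 24 h after chemical dosing of human bronchial epithelial cells, is compared with DMSO as baseline using bidirectional curve fitting.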

Read-out in test [5]: Monocyte Chemoattractant Protein-1 (MCP1), CCL2 (gene 6347)
Put plainly: BSK_3C_MCP1: BioMAP Diversity Plus: 3C Assay for Monocyte Chemoattractant Protein-1 (MCP1) Biomarker Activity (AID 2283017). The note with it: primary human endothelial cells (HUVEC); actives raise or lower the signal. In short, it runs like this: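 ELISA read-out of MCP-1 from human umbilical vein endothelial cell cultures harvested 24 h post-dosing. Gain or loss of signal was fitted relative to DMSO.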

Read-out in test [6]: Monocyte Chemoattractant Protein-1 (MCP1), CCL2 (gene 6347)
Put plainly: BSK_4H_MCP1: BioMAP Diversity Plus: 4H Assay for Monocyte Chemoattractant Protein-1 (MCP1) Biomarker Activity (AID 2283018). The note with it: primary human endothelial cells (HUVEC); actives raise or lower the signal. In short, it runs like this: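 Endothelial cells from umbilical vein were treated with test chemical, then after 24 h MCP-1 levels were quantified by ELISA; endpoint values came from bidirectional fitting with DMSO as baseline of activity.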

Read-out in test [7]: Human Leukocyte Antigen - DR isotype (HLADR), HLA-DRA (gene 3122)
Kind of test: BSK_3C_HLADR: BioMAP Diversity Plus: 3C Assay for Human Leukocyte Antigen - DR isotype (HLADR) Biomarker Activity (AID 2283019). The conditions noted are these: primary human endothelial cells (HUVEC); actives raise or lower the signal. In short, it runs like this: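 ELISA readout of surface HLA-DR on human umbilical vein endothelium, taken 24 h after chemical treatment. Gain- and loss-of-signal were both fitted relative to DMSO.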

Read-out in test [8]: Interleukin-8 (IL8), CXCL8 (gene 3576)
Kind of test: BSK_3C_IL8: BioMAP Diversity Plus: 3C Assay for Interleukin-8 (IL8) Biomarker Activity (AID 2283020). The conditions noted are these: primary human endothelial cells (HUVEC); actives raise or lower the signal. In short, it runs like this: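 Endothelial primary cells of human umbilical vein origin are dosed with chemical; after 24 h the IL-8 biomarker is measured by ELISA, and concentration–response is fitted in both directions versus DMSO.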

Read-out in test [9]: Monokine induced gamma interferon (MIG), CXCL9 (gene 4283)
Kind of test: BSK_3C_MIG: BioMAP Diversity Plus: 3C Assay for Monokine induced gamma interferon (MIG) Biomarker Activity (AID 2283021). The conditions noted are these: primary human endothelial cells (HUVEC); actives raise or lower the signal. In short, it runs like this:
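Endothelial primary cells (human umbilical vein) are dosed with test chemical in the 3C system. MIG levels are measured by ELISA at 24 h and fitted in both directions relative to DMSO.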

In test [10] the target is human Vitamin D Receptor (VDR), VDR (gene 7421) (UniProt P11473). Put plainly: ATG_VDR_TRANS: Attagene TRANS-FACTORIAL HepG2 Assay for human Vitamin D Receptor (VDR) (AID 2283022; active = hit-call score of the fitted dose curve at least 0.9, where 1 is the maximum). In short, it runs like this:
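Steps: transfect HepG2 with GAL4-UAS-driven reporter constructs; dose compounds 24 h; isolate RNA, reverse-transcribe, PCR-amplify with 6-FAM-labelled primer extension and HpaI digestion; quantify fragments by capillary electrophoresis relative to DMSO.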

A short description of test [11]: BSK_3C_SRB: Viability Assessment in the BioMAP Diversity Plus: 3C Assay (AID 2283023).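 Also: fitted both ways against DMSO so a hit may be signal rise or drop.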 The conditions noted are these: primary human endothelial cells (HUVEC). In short, it runs like this:
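Absorbance at 560 nm of sulforhodamine B-stained (0.1%) total protein served as a cytotoxicity readout in human umbilical vein endothelial cells, 24 h after chemical treatment. Signal was fitted bidirectionally relative to DMSO.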

Read-out in test [12]: Matrix Metallopeptidase 1 (MMP1), MMP1 (gene 4312)
Put plainly: BSK_BE3C_MMP1: BioMAP Diversity Plus: BE3C Assay for Matrix Metallopeptidase 1 (MMP1) Biomarker Activity (AID 2283024). The note with it: primary human bronchial epithelial cells; actives raise or lower the signal. The gist of the method: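 MMP1 signal, measured by ELISA after a 24 h chemical exposure of human primary bronchial epithelial cells, is analysed with bidirectional fitting using DMSO as negative control.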

Test [13] in a line: BSK_3C_Vis: BioMAP Diversity Plus: 3C Assay for Morphology Visualization (AID 2283025).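 Also: fitted both ways so gain or loss versus DMSO counts.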 The note with it: primary human endothelial cells (HUVEC). In short, it runs like this:
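Morphology read by light microscopy serves as a background control for the multiplexed 3C assay in human umbilical vein endothelial cells, taken 24 h after dosing, with DMSO as the negative control and bidirectional curve fitting.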

Read-out in test [14]: Pselectin, SELP (gene 6403)
Kind of test: BSK_4H_Pselectin: BioMAP Diversity Plus: 4H Assay for Pselectin Biomarker Activity (AID 2283026). The conditions noted are these: primary human endothelial cells (HUVEC); actives raise or lower the signal. The gist of the method: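 Endothelial primary cells (human umbilical vein) are dosed, incubated 24 h, and assayed for surface P-selectin by ELISA; responses in either direction are fitted relative to the DMSO negative control.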

A short description of test [15]: BSK_4H_SRB: Viability Assessment in the BioMAP Diversity Plus: 4H Assay (AID 2283027).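 Also: cells exposed to compound for 24 h before staining.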 The conditions noted are these: primary human endothelial cells (HUVEC). In short, it runs like this:
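Cytotoxicity read-out in primary human endothelial cells: after 24 h compound exposure, cells were TCA-fixed (10%), stained with 0.1% SRB and absorbance taken at 560 nm. Values fitted in both directions relative to DMSO.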

Test [16] is described as follows: BSK_BE3C_SRB: Viability Assessment in the BioMAP Diversity Plus: BE3C Assay (AID 2283028). The conditions noted are these: primary human bronchial epithelial cells. The gist of the method:
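Cells (human bronchial epithelial, primary) are treated with chemicals, and after 24 h the parallel cultures are fixed in 10% TCA. These are then stained with 0.1% SRB and read at 560 nm. Gain or loss of signal is fitted relative to DMSO.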

Read-out in test [17]: Thrombomodulin, THBD (gene 7056)
Kind of test: BSK_3C_Thrombomodulin: BioMAP Diversity Plus: 3C Assay for Thrombomodulin Biomarker Activity (AID 2283029). The conditions noted are these: primary human endothelial cells (HUVEC); actives raise or lower the signal. The gist of the method:
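Endothelial cells from umbilical vein are dosed with test chemical and incubated 24 h. Thrombomodulin is then quantified by ELISA, with DMSO serving as negative control and activity baseline.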

Read-out in test [18]: Urokinase-type plasminogen activator receptor (uPAR), PLAUR (gene 5329)
Put plainly: BSK_4H_uPAR: BioMAP Diversity Plus: 4H Assay for Urokinase-type plasminogen activator receptor (uPAR) Biomarker Activity (AID 2283030). The conditions noted are these: primary human endothelial cells (HUVEC); actives raise or lower the signal. The gist of the method: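 Cell-surface uPAR ELISA signal, measured 24 h after dosing human umbilical vein endothelial cells, was analyzed with bidirectional fitting relative to DMSO. Parallel SRB staining of total protein tracked overt cytotoxicity.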

Read-out in test [19]: Vascular endothelial growth factor receptor 2 (Homo sapiens) (UniProt P35968)
Put plainly: BSK_4H_VEGFRII: BioMAP Diversity Plus: 4H Assay for Vascular endothelial growth factor receptor 2 (VEGFR2) Biomarker Activity (AID 2283031). The note with it: primary human endothelial cells (HUVEC); actives raise or lower the signal. The gist of the method:
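ELISA read-out of VEGFRII in primary human umbilical vein endothelium, taken 24 h after chemical treatment. Responses are expressed relative to DMSO, with bidirectional fitting.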

Sequence of human Vitamin D Receptor (VDR), VDR (gene 7421) (P11473 whole entry, looked up, the tested form may be a part): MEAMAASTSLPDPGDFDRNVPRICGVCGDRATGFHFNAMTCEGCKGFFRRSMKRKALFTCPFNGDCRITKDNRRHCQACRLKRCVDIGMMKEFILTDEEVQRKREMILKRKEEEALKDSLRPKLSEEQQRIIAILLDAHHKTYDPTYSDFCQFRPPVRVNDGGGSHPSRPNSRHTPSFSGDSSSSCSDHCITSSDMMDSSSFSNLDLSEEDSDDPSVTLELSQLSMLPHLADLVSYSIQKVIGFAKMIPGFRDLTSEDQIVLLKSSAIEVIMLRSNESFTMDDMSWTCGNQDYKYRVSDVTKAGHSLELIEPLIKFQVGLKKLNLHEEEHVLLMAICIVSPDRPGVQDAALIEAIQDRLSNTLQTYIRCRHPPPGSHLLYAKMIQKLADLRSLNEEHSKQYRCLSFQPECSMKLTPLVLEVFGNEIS
Sequence of Retinoic acid receptor RXR-alpha (Homo sapiens) (P19793 whole entry, looked up, the tested form may be a part): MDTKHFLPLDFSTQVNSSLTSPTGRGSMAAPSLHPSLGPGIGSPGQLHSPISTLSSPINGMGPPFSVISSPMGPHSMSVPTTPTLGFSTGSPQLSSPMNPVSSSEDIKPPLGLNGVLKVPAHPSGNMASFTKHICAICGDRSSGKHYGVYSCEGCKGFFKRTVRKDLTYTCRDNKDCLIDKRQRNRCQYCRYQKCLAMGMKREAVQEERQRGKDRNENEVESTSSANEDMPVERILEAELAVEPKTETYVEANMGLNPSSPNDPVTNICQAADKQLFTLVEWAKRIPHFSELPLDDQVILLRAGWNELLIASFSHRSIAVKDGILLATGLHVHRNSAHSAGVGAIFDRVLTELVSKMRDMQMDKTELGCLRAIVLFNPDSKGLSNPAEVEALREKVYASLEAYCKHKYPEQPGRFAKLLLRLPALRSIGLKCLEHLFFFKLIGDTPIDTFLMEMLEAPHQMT
Sequence of E-selectin (Homo sapiens) (P16581 whole entry, looked up): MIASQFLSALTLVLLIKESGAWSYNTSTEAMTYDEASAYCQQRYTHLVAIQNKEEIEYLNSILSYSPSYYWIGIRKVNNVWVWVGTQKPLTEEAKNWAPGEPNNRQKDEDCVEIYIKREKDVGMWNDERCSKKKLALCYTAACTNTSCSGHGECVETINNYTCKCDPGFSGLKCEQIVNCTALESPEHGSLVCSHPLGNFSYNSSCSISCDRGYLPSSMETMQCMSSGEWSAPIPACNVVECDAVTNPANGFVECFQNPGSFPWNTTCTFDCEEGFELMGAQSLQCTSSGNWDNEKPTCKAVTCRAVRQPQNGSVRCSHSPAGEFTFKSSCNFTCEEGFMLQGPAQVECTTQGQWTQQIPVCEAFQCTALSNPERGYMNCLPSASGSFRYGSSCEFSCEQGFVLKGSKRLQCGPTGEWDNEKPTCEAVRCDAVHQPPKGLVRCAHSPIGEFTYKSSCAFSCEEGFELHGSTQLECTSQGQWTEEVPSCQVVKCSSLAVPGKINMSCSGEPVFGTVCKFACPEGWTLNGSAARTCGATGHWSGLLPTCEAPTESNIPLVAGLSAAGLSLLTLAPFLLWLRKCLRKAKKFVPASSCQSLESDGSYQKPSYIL

Consider `CCCCCCCC(=O)OCC(O)CO` (stereo not given), for which the compound was classed as inactive in test [1] and in test [2].

`CN(C)C(=O)Nc1ccc(Oc2ccc(Cl)cc2)cc1`: the compound was called inactive in [1], in test [2], in [7], in test [8], in [9] and in [10]. For the same compound, the outcome in test [11], in test [12], in [13], in [14], in test [15] and in test [16] was inactive. Besides, the outcome in test [17], in test [18] and in test [19] was inactive. For the same compound, the concentration at half-maximal activity (AC50) (in general, the concentration at which the activity in the assay is half-maximal) is 20 µM (active) in [3], 3.97 µM (active) in test [4], 3.97 µM (active) in test [5] and 12.1 µM (active) in [6].

Consider `COC(=O)c1ccc(OC)cc1`, for which the outcome in test [1] and in [10] was inactive.

Turning to `CCN(CCC#N)c1ccc(N=Nc2ccc([N+](=O)[O-])cc2)cc1`, the compound was classed as inactive in [1] and in test [10].

As to `CC(C)(N=C=O)c1cccc(C(C)(C)N=C=O)c1`, the compound was classed as inactive in [1], in [3], in test [4], in [5], in [6] and in [7]. The result in test [8], in [9], in [11], in [12], in test [13] and in [14] was inactive. The outcome in test [15], in test [16], in [17], in test [18] and in [19] was inactive.

As for `c1ccc2cc(Nc3ccc(Nc4ccc5ccccc5c4)cc3)ccc2c1`, the outcome in test [1], in test [2], in [3], in [5], in test [6] and in test [7] was inactive. For the same compound, the outcome in test [8], in [9], in [11], in test [12], in test [14] and in test [15] was inactive. Besides, the outcome in test [16], in [17], in test [18] and in [19] was inactive. Moreover, the half-maximal activity concentration (AC50) is 0.147 µM (active) in test [4] and 8.8 µM (active) in test [13].

Consider `O=C1NC2NC(=O)NC2N1` (stereo not given), for which the outcome in test [1] and in test [10] was inactive.

On to `C[C@H]1C[C@@H](O)CC(C)(C)C1`, for which the result in test [1], in [2] and in [10] was inactive.

Regarding `C[Si]1(C)O[Si](C)(C)O[Si](C)(C)O1`, the result in [1], in [2] and in [10] was inactive.

As for `C#CC(C)(O)CC(C)C` (stereo not given), the compound was called inactive in test [1], in [2] and in test [10].

For the compound `OCC(O)c1ccccc1` (stereo not given), the outcome in test [1], in test [2] and in [10] was inactive.

For the compound `Cc1c(C2(c3cc(Br)c(O)c(Br)c3C)OS(=O)(=O)c3ccccc32)cc(Br)c(O)c1Br`, the result in [1], in test [2] and in [10] was inactive.

Turning to `CCCC(=O)c1ccccc1`, the call in [1], in [2] and in test [10] was inactive.

In the case of `Cc1ccc(S(N)(=O)=O)cc1`, the result in [1] and in test [2] was inactive.

Regarding `CC(=O)CC(=O)Nc1ccccc1`, the compound was called inactive in test [1] and in test [2].

For `CCCC(O)C(O)CO` (stereo not given), the result in test [1], in [2] and in [10] was inactive.

Consider `Cc1[nH]c(=O)c(C#N)cc1-c1ccncc1`, for which the compound was classed as inactive in [1] and in test [2].

In the case of `COC(=O)C=C(C)CCC=C(C)C`, the call in test [1], in [2] and in test [10] was inactive.

Take `Cc1ccc(OC(=O)c2ccccc2O)cc1`: the outcome in test [1], in test [2] and in test [10] was inactive.
